HEK293 viab: counter-screen for SNCA expression inhibitors: cell viability; HEK-293-SNCA-luc viability, GF-AFC fluorescence, 24 h; Potency, µM (doses to about 57.1 µM), for the others: at the highest dose activity change, negative = cytotoxicity, usual class: cytotoxic; 150,000 tested, 0.12% active;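 also: potency is read from the fitted curve at half-maximal effect; 0% = DMSO-treated cells and -100% = medium-only wells without cells; nearly all actives have a fitted effect of over 30% in size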
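Cytotoxicity counterscreen: after 24 h compound treatment of genome-edited SNCA-luciferase HEK-293 cells, live-cell protease substrate GF-AFC read by fluorescence after 30 min; activity scaled between DMSO (0%) and medium-only (-100%), curves Hill-fitted.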
KDM5B inh: inhibitors of human KDM5B histone demethylase; 220,000 tested, 2.6% active; Potency, µM (highest dose often 57.7 µM), actives largely listed as inhibitors; AID 1347165; KDM5B demethylase, FDH-coupled NADH fluorescence (FDH is formaldehyde dehydrogenase); Q9UGL1; also: potency is read from the fitted curve at half-maximal effect; 0% is about no effect; nearly all actives have a fitted effect of over 70% in size
Target sequence (Q9UGL1 whole entry, looked up): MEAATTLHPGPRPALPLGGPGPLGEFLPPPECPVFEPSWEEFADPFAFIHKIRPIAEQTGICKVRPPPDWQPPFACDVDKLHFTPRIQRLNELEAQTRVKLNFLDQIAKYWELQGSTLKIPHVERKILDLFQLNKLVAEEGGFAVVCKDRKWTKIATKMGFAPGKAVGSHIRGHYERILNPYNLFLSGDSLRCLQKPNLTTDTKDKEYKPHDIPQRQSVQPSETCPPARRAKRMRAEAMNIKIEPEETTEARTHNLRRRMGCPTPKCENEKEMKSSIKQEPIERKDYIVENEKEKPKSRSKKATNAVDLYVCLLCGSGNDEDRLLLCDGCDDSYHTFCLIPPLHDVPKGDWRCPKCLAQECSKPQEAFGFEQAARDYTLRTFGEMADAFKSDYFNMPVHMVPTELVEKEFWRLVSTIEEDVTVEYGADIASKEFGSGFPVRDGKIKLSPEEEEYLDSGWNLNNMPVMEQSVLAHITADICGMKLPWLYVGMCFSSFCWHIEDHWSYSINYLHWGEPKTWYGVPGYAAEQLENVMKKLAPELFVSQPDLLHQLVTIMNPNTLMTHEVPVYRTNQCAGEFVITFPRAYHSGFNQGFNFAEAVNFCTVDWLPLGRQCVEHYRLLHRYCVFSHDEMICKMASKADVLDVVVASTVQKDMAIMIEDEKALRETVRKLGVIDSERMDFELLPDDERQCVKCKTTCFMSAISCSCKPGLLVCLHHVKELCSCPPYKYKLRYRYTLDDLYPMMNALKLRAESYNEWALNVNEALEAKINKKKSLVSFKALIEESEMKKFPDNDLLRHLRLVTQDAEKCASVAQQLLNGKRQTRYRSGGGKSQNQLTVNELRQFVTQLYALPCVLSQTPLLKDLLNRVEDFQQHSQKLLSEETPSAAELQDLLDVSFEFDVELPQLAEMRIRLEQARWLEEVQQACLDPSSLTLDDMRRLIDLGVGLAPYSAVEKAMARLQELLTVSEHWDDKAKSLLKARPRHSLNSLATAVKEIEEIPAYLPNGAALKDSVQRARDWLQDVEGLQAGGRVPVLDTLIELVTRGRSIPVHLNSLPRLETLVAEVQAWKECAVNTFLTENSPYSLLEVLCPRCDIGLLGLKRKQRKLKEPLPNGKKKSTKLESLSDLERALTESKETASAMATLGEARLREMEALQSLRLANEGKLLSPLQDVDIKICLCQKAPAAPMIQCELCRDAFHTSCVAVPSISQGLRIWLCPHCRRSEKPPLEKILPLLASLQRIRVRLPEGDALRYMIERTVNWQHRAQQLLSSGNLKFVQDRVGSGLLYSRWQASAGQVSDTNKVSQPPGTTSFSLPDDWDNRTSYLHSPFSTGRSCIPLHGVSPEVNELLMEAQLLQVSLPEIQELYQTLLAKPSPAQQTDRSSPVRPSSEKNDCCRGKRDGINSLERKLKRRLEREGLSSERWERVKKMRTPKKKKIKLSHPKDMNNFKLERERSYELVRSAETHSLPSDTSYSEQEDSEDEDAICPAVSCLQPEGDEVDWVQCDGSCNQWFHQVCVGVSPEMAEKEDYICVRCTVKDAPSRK
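Measured: NADH fluorescence change, 30 min, RT. System: KDM5BΔAP 200 nM final, H3K4me3 peptide, α-KG, Fe(II), ascorbate, NAD⁺ plus FDH, pH 7.5 HEPES. Compounds: titrated, 10 min pre-incubation with enzyme.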
SNCA expr inhib: SNCA gene expression inhibition; 140,000 tested, 0.17% active; HEK-293 SNCA-luciferase knock-in, luminescence, 24 h; Potency, µM (top dose mostly 57.2 µM), without a hit: at the highest dose activity change, negative = inhibition, hits mostly inhibitors;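 also: potency is read from the fitted curve at half-maximal effect; plate controls were DMSO cells for no effect and cell-free wells for full effect; nearly all actives have a fitted effect of over 45% in size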
IP6K1 inhibitor: blocks human inositol hexakisphosphate kinase 1; Q92551; IP6K1 kinase, ADP-Glo luminescence, 2 h; stronger effect = lower value; activity change, % (series mostly up to about 58 µM); 140,000 tested, 0.81% active; in the data active = activity change below about -25%; also: % is scaled to controls: 0 for no effect and ±100 for the full control effect
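ADP-Glo luminescence measures ADP made by human IP6K1 during a 2 h RT reaction with ATP/IP6 (mix at 1.3 mM/130 uM); top library doses 57.5 and 19.1 uM final.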
Active calls of the source: *; i = inactive; ? = inconclusive; . = no result given; + = active, no number; [ ] = another dose, or the depositor's remark. Sampled rows, rich in hits. Any-hit rate of the full collection: about 2.9%. Unless noted, calls follow the shape of the dose curve; as a rule, active = well fitted curve in the direction sought with a large enough effect; inconclusive = small, poorly fitted or top-dose-only effect, or another doubt; inactive = no such curve, though single readings can be large; an effect the other way counts as inactive or inconclusive.

SMILES | HEK293 viab | KDM5B inh | SNCA expr inhib | IP6K1 inhibitor
Cc1cc(C)cc(C(=O)NCc2nnc3c(-c4nc(C5CC5)no4)cccn23)c1 | -1% | ? | -6% | 1
C=C(C)[C@@H]1CCC2(C(=O)OC)CC[C@]3(C)C(CCC4[C@@]5(C)C/C(=C\c6ccccc6)C(=O)C(C)(C)C5CC[C@]43C)C12 (some centres undefined) | . | i | . | .
COc1ccc(C(C)NC(=O)c2cc3c(N4CCSCC4)nc(C)cn3n2)cc1OC (centres undefined) | 4% | 6.3µM* | ? | 6
O=C(NCc1ccc(F)cc1)c1nc(-c2ccc(F)cc2)c2ccccn12 | -4% | 32µM* | 9% | 7
N[C@@H](CO)c1nc(C2CCOCC2)nn1-c1ccccc1F | 0% | 25µM* | 16% | 4
COc1ccc(COCC(O)CN(C)Cc2ccc(OC)c(OC)c2)cc1OC (centres undefined) | . | i | . | .
Cc1cccc(C(=O)N[C@@H](C)C(=O)N2CCN(c3ncccn3)CC2)c1 | . | i | . | .
Cc1c(-c2ccccc2F)[nH]c2ccc(CNC(=O)Cn3ccc(=O)[nH]c3=O)cc12 | -10% | 32µM* | 50% | -3
CCCNC(=O)N1CCN2C(=O)c3cc(-c4cccc(C(F)(F)F)c4)ccc3NC(=O)[C@@H]2C1 | -9% | 32µM* | -22% | 2
CCN(CC)c1cc(CCC(=O)Nc2ccc(OC)c(OC)c2)ccn1 | -1% | ? | 15% | 9
O=C(Nc1cccc2ccccc12)O[C@@H]1CO[C@H]2[C@@H]1OC[C@@H]2NC(=S)Nc1cccc2ccccc12 | -14% | ? | -18% | 8
Cc1cccc(NC(=O)Nc2ccc(C)n(CC(=O)O)c2=O)c1 | 15% | 20µM* | -7% | 6
CNC(=O)c1cc(-c2ccc([S+](C)(=O)[O-])cc2)cc2c1OCCN2Cc1cccnc1 | 0%[87.6 µM] | 35µM* | -3%[87.6 µM] | -7
COc1ccc(-c2cc3c(=O)n(CCNC(=O)c4c(F)cccc4Cl)ccn3n2)cc1 | -8% | 22µM* | 105% | 1
Fc1ccccc1Nc1ncnc2c1nc1n2CCCCC1 | 0% | i | -22% | 1
O=c1c2nc(-c3ccsc3)ccc2ncn1-c1ccccc1 | 11%[87.6 µM] | 40µM* | 137%[87.6 µM] | 3
Cn1ccc2c(C(=O)NCCC(N)=O)nc(-c3cccc(CO)c3)cc21 | -4%[87.6 µM] | i | 1%[87.6 µM] | -2
CCC(C)Nc1ncnc2c1CN(C1CCNCC1)C(=O)CN2C (centres undefined) | 0% | 35µM* | 8% | 1
CSc1nnc(C)c(=O)n1COC(=O)COc1ccc(Cl)cc1Cl | . | i | . | .
Cn1nccc1-c1cc2c(ccn2C)c(C(=O)NCc2cccnc2)n1 | 1%[87.6 µM] | i | 10%[87.6 µM] | 32
Cc1ccccc1C(=O)N[C@H]1[C@H](O)[C@H](O)C[C@@H]1c1ccc(N2CCOCC2)nc1 | 1%[87.6 µM] | 32µM* | 28%[87.6 µM] | 1
OCC1CN(c2ncccn2)CC12CCN(Cc1cccnc1)CC2 (centres undefined) | -10% | ? | -5% | 10
COc1cccc(-c2cc3c(=O)n(CCNC(=O)c4ccc(C(C)(C)C)cc4)ccn3n2)c1 | -16% | 25µM* | -13% | -14
CC1=NS(=O)(=O)N(Cc2ccccc2)C=C1C(=O)OCc1nc(-c2ccc(Cl)cc2)no1 | 2% | i | -5% | 4
O=C(CSc1ncnc2ccccc12)Nc1cc(F)ccc1F | . | i | . | .
SMILES | HEK293 viab | KDM5B inh | SNCA expr inhib | IP6K1 inhibitor
COc1cncc(Nc2ncc(-c3cccnc3)c3c2OCC3)c1 | 5%[87.6 µM] | i | 109%[87.6 µM] | -20
Cc1ccc(C(=O)N2CCCn3cc(-c4cccc(C#N)c4)nc32)cc1 | 5% | 32µM* | 73% | 7
COCCOc1ncccc1-c1noc([C@@H]2CCCN2C2CCN(C)CC2)n1 | -3%[87.6 µM] | i | -5%[87.6 µM] | -9
COCCNC(=O)c1nc(-c2c(C)cccc2C)c2ccccn12 | 7%[87.6 µM] | 35µM* | -19%[87.6 µM] | 9
COc1ccc(-c2ccnc(N[C@H]3CO[C@H]4[C@@H]3OC[C@H]4OC(=O)Nc3ccc(C(C)(C)C)cc3)n2)cc1 | -11% | 25µM* | -11% | 0
COc1ccc(-c2nc3cc(C)ccc3cc2CN2CCCC(CO)C2)cc1OC (centres undefined) | -8% | i | -2% | 19
COc1ccc(-c2nc(C3CC3)nc3c2CN(C(=O)c2ccc(C(F)(F)F)cc2)CC3)cc1 | 10µM* | ? | ? | -11
COCC(=O)N1CCN(c2nc3ncccc3o2)CC1 | -3%[87.6 µM] | 32µM* | 1%[87.6 µM] | -4
Cc1noc(C)c1-c1cccc(CCOc2cnc3c(ccn3CC(=O)O)c2)c1 | 10%[87.6 µM] | 40µM* | -11%[87.6 µM] | -5
O=C(Nc1ccc(Cl)cc1)c1nc2c(o1)CCN(Cc1ccc3cn[nH]c3c1)CC2 | ? | 35µM* | -30%[87.6 µM] | 2
COc1ccc(-c2ccnc(N[C@H]3CO[C@H]4[C@@H]3OC[C@@H]4NC(=O)N3CCOCC3)n2)cc1 | 4% | ? | -13% | -12
O=C(c1cc(-c2ccc(F)cc2)nc2ccccc12)N1CCC(c2nc(C3CCOCC3)no2)C1 (centres undefined) | -23% | 28µM* | 48% | 4
Cc1ccc(CSc2nc3ccncc3n2Cc2nc(-c3ccccc3C)oc2C)cc1 | -1% | ? | 10µM* | -4
Cn1c2c(c3cc(F)ccc31)CN(C(=O)Nc1cccc(Cl)c1)CC2 | -3% | 32µM* | 0% | -2
COc1ccccc1-c1ccnc(N[C@H]2CO[C@H]3[C@@H]2OC[C@@H]3NS(=O)(=O)c2ccc3ccccc3c2)n1 | 0% | ? | 5% | -3
CN1C(=O)COc2ccc(C(=O)N3CC(C)(C)[C@@](C)(O)C3)cc21 | 0% | 32µM* | -11% | 0
O=C(NC1CCCC1)N1CCCN(c2nc3ncccc3o2)CC1 | -2%[87.6 µM] | 28µM* | 35%[87.6 µM] | 0
Cc1cccc(NC(=O)N2CCc3c(c4cc(F)ccc4n3C)C2)c1 | -8% | 32µM* | 29% | 0
CCn1cc(SCC(=O)Nc2cc(C)ccc2C)c2ccccc21 | . | i | . | .
COc1ccc(C(=O)Nc2ccc(-c3noc([C@@H]4CCCN4Cc4ccccc4C)n3)cn2)cc1 | -29% | 32µM* | ? | -5
CN1C(=O)c2cccn2CC1CNC(=O)c1cc2ccccc2[nH]1 (centres undefined) | -6% | 16µM* | 40% | 1
O=C(C1CCCC1)N1CCCC(c2noc(COc3ccccc3F)n2)C1 (centres undefined) | -6% | i | 38% | 0
COc1ncccc1-c1cnc2[nH]cc(CC(=O)NC(C)C)c2c1 | -6%[87.6 µM] | 32µM* | 2%[87.6 µM] | 8
O=C(CCc1cc2n(n1)CCCNC2)N1CCCC(c2nnc3ccccn23)C1 (centres undefined) | -10% | 11µM* | 2% | 1
O=C(CSc1nc2ccccc2nc1Cc1ccccc1)N1CCCc2ccccc21 | 2% | i | -27% | 2
SMILES | HEK293 viab | KDM5B inh | SNCA expr inhib | IP6K1 inhibitor
CN(C)C(=O)N1CCN(c2nc3ncccc3o2)CC1 | 2%[87.6 µM] | ? | -4%[87.6 µM] | 25
O=c1cc(N2CCOCC2)oc2c(-c3ccc(F)cc3)nccc12 | -3%[87.6 µM] | 35µM* | -13%[87.6 µM] | -6
CC(C)Cn1c(CN(C)C(C)c2ccon2)cnc1S(=O)(=O)Cc1ccccc1 (centres undefined) | -2% | i | -38% | 10
COCCN1CC(CO)C2(CCN(C(=O)CCn3cc(C)cn3)CC2)C1 (centres undefined) | -4% | ? | 5% | 12
Cc1cc(C(F)(F)F)nc(CNC(=O)c2ccc3cccc(F)c3n2)n1 | -5% | 22µM* | 13% | -3
CN1Cc2ccc(NCc3ccccc3)nc2C(C)(C(=O)NCCOc2ccccc2)C1 (centres undefined) | ? | 32µM* | 43%[87.6 µM] | 2
